In all, about 9,900 sequences were measured (“r (bound/input frequency ratio)”: median about 0.7, highest 2% from about 6.5 on). The sample as a whole holds a higher share of the highest values than the screen did.
B1: ENSMUSG00000090935.612|Synj2bp (ssRNA)
RNA: GGGAGUUCUACAGUCCGACGAUCGCUUCGAUAUCCGCAUGCUAUUUUCUGUGUGGGUGAUUUCAUUUAAUUAAUUGGACAGUCUAGCCACAGGCAACAAAUAGAAAUAGUAUUUGUAAUUAUAGUCUAUGCCAGGGACUGUCUUAAACUGAUUAGUAACACUAUGACUUACCCUGAGAUCUAAGUAUUGCUAUAAAGAGACUGAAGAGGAGAGAAUAAAGUAUUUUCCUAGGACUACAUAGUUGGUAAAAGAGAAUCAUGAUUUAAACUCUGGACUAUGGAUGGCAGUAUCAGUAAUAUUCCCCUCUUGCGGUCGCACUAGUGUGGAAUUCUCGGGUGUCAAGG
B2: ENSMUSG00000061578.450|Ksr2 (ssRNA)
RNA: GGGAGUUCUACAGUCCGACGAUCGCUUCGAUAUCCGCAUGCUACUUCUAACCUUGUACUGGGACAUCAUCUAUGUCCCCAUCCCCAGAGCUGAAUUAGAGACACCAAGUAGCCUCUUGGGUUGUUUUGUGGGGUGUUCCCCUUGCUGGUCAAAGGAGUGGAAAGCCACCUUGCUGUAAAUGCUCUUGUUUUCUGUAGCAAUCUUGAACUCUUUUUUUUUUUUGUUCGUUUGUUUGUUUGUUUGUUUGUUUGUUUUUUCAAGACAGGGUUUUUCUGUAUAGCCCUGGCUGUCCUGGAACUCAUUCUCUUGCGGUCGCACUAGUGUGGAAUUCUCGGGUGUCAAGG
B3: ENSMUSG00000043670.112|Diras1 (ssRNA)
RNA: GGGAGUUCUACAGUCCGACGAUCGCUUCGAUAUCCGCAUGCUACCGUGACCUCUGACCUGUGGCCUUCCCUGGGUCCAGAACACCCCUGUCCUCUCCUGUCUGCACACCAGGGUGGAUGGGCCCGAGGGCUGGGCCUCAGGCACCAGGCAAUAAACACAGGGCCUGCAGCAAUGCCCUGGCCACCCCGAGUACCACCUCUGGAAUAGCAGACGCCCACAGCACAAGCCCAGGACUGUCCCUUCAGGGGAGGCACACUGGAACCCUGAACUUGGAGUGUGGAGUGGCUGCCUGGACACUGCCCACUCUUGCGGUCGCACUAGUGUGGAAUUCUCGGGUGUCAAGG
B4: ENSMUSG00000090935.544|Synj2bp (ssRNA)
RNA: GGGAGUUCUACAGUCCGACGAUCGCUUCGAUAUCCGCAUGCUAUUGUUGAUCUAAAUAAAAAAUAUCAUUGGUAGAAGUUUUACUUUGGUUGAUAAGGAUUCUGAUAACAUUUGGGUCUCCUUAGGAAAGAAACACUUAACUAAAACAUUUAAGUUUUAGGCAAAUACUGUAAUAUUUCACUCUUAGUUAUAUGAAAACUAAAUGAGAUGUUGAGAAUCUAUAUAGAUUAUUCAAAUUUUAUGUUUCUUAUAGACUGACUCAAAUAUUCCUACCACCUUAAAAUUAUAUAUGAUGCACCUACCCUCUUGCGGUCGCACUAGUGUGGAAUUCUCGGGUGUCAAGG
B5: ENSMUSG00000029028.198|Lrrc47 (ssRNA)
RNA: GGGAGUUCUACAGUCCGACGAUCGCUUCGAUAUCCGCAUGCUAUGUGUACGCAUCUGUACCAGCACACAGCUGCCAUCCCUCGAGCCACAGUGCCUGGUCCUAAGGACCCAGCAGCUGCACAGAGGACUUGGUGGCCCCGUGCCUUGCCAUCUGGCUGAGAAGAGAACCAGACCCUCAGCCUUCCCCCUCGACACCUUCUCGUUGGUGACCUCUGACCUUAAAGGACCAUUUCUACCUUCUGUAAAAGAACACCUGUUUGGGGUUGCGUGCGGCUUUCAUCCUAAGGCCGUGCGAGAGCCGUUCUCUUGCGGUCGCACUAGUGUGGAAUUCUCGGGUGUCAAGG
B6: ENSMUSG00000029636.117|Wasf3 (ssRNA)
RNA: GGGAGUUCUACAGUCCGACGAUCGCUUCGAUAUCCGCAUGCUAGGAGCCCUGUGGGUACUCAUGUGGAAAGUGCCCACUGACUUUGGCAGAUGGAGUUCACUUUCAUGGCUAGCCCUGAUAGCGUUGGGCACCAGUUAGCCAGGCCAUGUUCAAGCUGCCUAGAGUCUGCAGAGCUUGCAUGGCAGAGCGGCCGCAUCUGGUUCCCUCCUACUCCACCCAGUGGAAAAGAGACCUCCACGUUUUAUUUUCUGGGAUCCCUGCUCCUCUGUUCACCAGGGAGUGAGCACAGGUCAGCACCUCACCUCUUGCGGUCGCACUAGUGUGGAAUUCUCGGGUGUCAAGG
B7: ENSMUSG00000042529.497|Kcnj12 (ssRNA)
RNA: GGGAGUUCUACAGUCCGACGAUCGCUUCGAUAUCCGCAUGCUAGGGCCCCUGCAGCUGGACCAUGUACAGGGCUCCCUGGGGCUUGUCCUCAGGGGCAGAGAAGGACAUGGUGGCAGCAGCACUGAGAACAGGAGCAUGGCCUCUCUCAGACCCCAGGGCAGUCAUUCAGUCUUUUCCAUGGACACUCCCCACCGCUCCACAUACUGCCUCCGCCUCAUUCUUGGGCUCUUCCUGCCUUGCUGUCUUUCCUUCCACACAGAAGCACCAAGCAUCAUCCAUUCCCAUAGGCAAGCCCAGGGCACCUCUUGCGGUCGCACUAGUGUGGAAUUCUCGGGUGUCAAGG
B8: ENSMUSG00000058297.521|Spock2 (ssRNA)
RNA: GGGAGUUCUACAGUCCGACGAUCGCUUCGAUAUCCGCAUGCUAGACCACGUGUGAUGGGUGGGCACAGGUCUGCCUUGCUCCAGCCCCCUCCCUUGGUUUCUGUUGGUACCCAUUUGGCUUUUAUCUGCUUUCUGCUUCACCACUAAGUGCGUAGGUGGGGUCUUUUGAUAUCGGCUCCCCAAAGCCCAAGCCCACAGCCCUAGGAGAGAACCAGGGGCCCAUCUUUGACACCUGGGCCAUCACGAGCCCUCCCGCCUGCAGUUGUCCUAGGGAAAGACCUGGGGGUGCAAAAGGAGAUUCAACUCUUGCGGUCGCACUAGUGUGGAAUUCUCGGGUGUCAAGG
B9: ENSMUSG00000029028.33|Lrrc47 (ssRNA)
RNA: GGGAGUUCUACAGUCCGACGAUCGCUUCGAUAUCCGCAUGCUACUGUGGGUGUGCUGUAGGUGUCUGUGUGGGUGUGCUGUAGGUGUCUGUGUAGGUGUGGGUGUGCUGUAGGUGUCUGUGUGGGUGUGCUAGGUGUCUGUAUAGGUGUGGGUGUGCUGUAGAUGUCUGUGUAGGUAUGGGUGUGCUGUAGAUCUUUGUAGGUGUAGGUAUGCUGUAGGUAUCUGGGUGUGGGUAUGCUGUAGAUGUCUGUGUAGGUGUGGAUAUGCUGUAGGUAUCUGGGUGUGCUGUAGGUGUCUGUGUGGCUCUUGCGGUCGCACUAGUGUGGAAUUCUCGGGUGUCAAGG
B10: ENSMUSG00000029028.14|Lrrc47 (ssRNA)
RNA: GGGAGUUCUACAGUCCGACGAUCGCUUCGAUAUCCGCAUGCUACCACGUGACUGUGGUCCGCUGACAGGCUCCUGUAGGUGUGGGUGUGCUGUAGGUGUCUGUGUGGGUGUGGGUGUGCUGUAGGUGUCUGUGUGGGUGUGGGUGUGCUAUAGGUAUCUGUGGGUGUGCUGUAGGUGUCUGUGUGGGUGUGCUGUAGGUGUCUGUGUAGGUGUGGGUGUGCUGUAGGUGUCUGUGUGGGUGUGCUAGGUGUCUGUAUAGGUGUGGGUGUGCUGUAGAUGUCUGUGUAGGUAUGGGUGUGCUGUCUCUUGCGGUCGCACUAGUGUGGAAUUCUCGGGUGUCAAGG
B11: ENSMUSG00000029028.18|Lrrc47 (ssRNA)
RNA: GGGAGUUCUACAGUCCGACGAUCGCUUCGAUAUCCGCAUGCUAGGCUCCUGUAGGUGUGGGUGUGCUGUAGGUGUCUGUGUGGGUGUGGGUGUGCUGUAGGUGUCUGUGUGGGUGUGGGUGUGCUAUAGGUAUCUGUGGGUGUGCUGUAGGUGUCUGUGUGGGUGUGCUGUAGGUGUCUGUGUAGGUGUGGGUGUGCUGUAGGUGUCUGUGUGGGUGUGCUAGGUGUCUGUAUAGGUGUGGGUGUGCUGUAGAUGUCUGUGUAGGUAUGGGUGUGCUGUAGAUCUUUGUAGGUGUAGGUAUGCCUCUUGCGGUCGCACUAGUGUGGAAUUCUCGGGUGUCAAGG
B12: ENSMUSG00000029028.22|Lrrc47 (ssRNA)
RNA: GGGAGUUCUACAGUCCGACGAUCGCUUCGAUAUCCGCAUGCUAGUAGGUGUCUGUGUGGGUGUGGGUGUGCUGUAGGUGUCUGUGUGGGUGUGGGUGUGCUAUAGGUAUCUGUGGGUGUGCUGUAGGUGUCUGUGUGGGUGUGCUGUAGGUGUCUGUGUAGGUGUGGGUGUGCUGUAGGUGUCUGUGUGGGUGUGCUAGGUGUCUGUAUAGGUGUGGGUGUGCUGUAGAUGUCUGUGUAGGUAUGGGUGUGCUGUAGAUCUUUGUAGGUGUAGGUAUGCUGUAGGUAUCUGGGUGUGGGUAUGCUCUUGCGGUCGCACUAGUGUGGAAUUCUCGGGUGUCAAGG
B13: ENSMUSG00000029028.27|Lrrc47 (ssRNA)
RNA: GGGAGUUCUACAGUCCGACGAUCGCUUCGAUAUCCGCAUGCUAUAGGUGUCUGUGUGGGUGUGGGUGUGCUAUAGGUAUCUGUGGGUGUGCUGUAGGUGUCUGUGUGGGUGUGCUGUAGGUGUCUGUGUAGGUGUGGGUGUGCUGUAGGUGUCUGUGUGGGUGUGCUAGGUGUCUGUAUAGGUGUGGGUGUGCUGUAGAUGUCUGUGUAGGUAUGGGUGUGCUGUAGAUCUUUGUAGGUGUAGGUAUGCUGUAGGUAUCUGGGUGUGGGUAUGCUGUAGAUGUCUGUGUAGGUGUGGAUAUGCCUCUUGCGGUCGCACUAGUGUGGAAUUCUCGGGUGUCAAGG
B14: ENSMUSG00000029028.16|Lrrc47 (ssRNA)
RNA: GGGAGUUCUACAGUCCGACGAUCGCUUCGAUAUCCGCAUGCUAGGUCCGCUGACAGGCUCCUGUAGGUGUGGGUGUGCUGUAGGUGUCUGUGUGGGUGUGGGUGUGCUGUAGGUGUCUGUGUGGGUGUGGGUGUGCUAUAGGUAUCUGUGGGUGUGCUGUAGGUGUCUGUGUGGGUGUGCUGUAGGUGUCUGUGUAGGUGUGGGUGUGCUGUAGGUGUCUGUGUGGGUGUGCUAGGUGUCUGUAUAGGUGUGGGUGUGCUGUAGAUGUCUGUGUAGGUAUGGGUGUGCUGUAGAUCUUUGUAGCUCUUGCGGUCGCACUAGUGUGGAAUUCUCGGGUGUCAAGG
B15: ENSMUSG00000029028.17|Lrrc47 (ssRNA)
RNA: GGGAGUUCUACAGUCCGACGAUCGCUUCGAUAUCCGCAUGCUACUGACAGGCUCCUGUAGGUGUGGGUGUGCUGUAGGUGUCUGUGUGGGUGUGGGUGUGCUGUAGGUGUCUGUGUGGGUGUGGGUGUGCUAUAGGUAUCUGUGGGUGUGCUGUAGGUGUCUGUGUGGGUGUGCUGUAGGUGUCUGUGUAGGUGUGGGUGUGCUGUAGGUGUCUGUGUGGGUGUGCUAGGUGUCUGUAUAGGUGUGGGUGUGCUGUAGAUGUCUGUGUAGGUAUGGGUGUGCUGUAGAUCUUUGUAGGUGUAGCUCUUGCGGUCGCACUAGUGUGGAAUUCUCGGGUGUCAAGG
B16: ENSMUSG00000029028.15|Lrrc47 (ssRNA)
RNA: GGGAGUUCUACAGUCCGACGAUCGCUUCGAUAUCCGCAUGCUAGACUGUGGUCCGCUGACAGGCUCCUGUAGGUGUGGGUGUGCUGUAGGUGUCUGUGUGGGUGUGGGUGUGCUGUAGGUGUCUGUGUGGGUGUGGGUGUGCUAUAGGUAUCUGUGGGUGUGCUGUAGGUGUCUGUGUGGGUGUGCUGUAGGUGUCUGUGUAGGUGUGGGUGUGCUGUAGGUGUCUGUGUGGGUGUGCUAGGUGUCUGUAUAGGUGUGGGUGUGCUGUAGAUGUCUGUGUAGGUAUGGGUGUGCUGUAGAUCUCUCUUGCGGUCGCACUAGUGUGGAAUUCUCGGGUGUCAAGG
B17: ENSMUSG00000029028.23|Lrrc47 (ssRNA)
RNA: GGGAGUUCUACAGUCCGACGAUCGCUUCGAUAUCCGCAUGCUAGUCUGUGUGGGUGUGGGUGUGCUGUAGGUGUCUGUGUGGGUGUGGGUGUGCUAUAGGUAUCUGUGGGUGUGCUGUAGGUGUCUGUGUGGGUGUGCUGUAGGUGUCUGUGUAGGUGUGGGUGUGCUGUAGGUGUCUGUGUGGGUGUGCUAGGUGUCUGUAUAGGUGUGGGUGUGCUGUAGAUGUCUGUGUAGGUAUGGGUGUGCUGUAGAUCUUUGUAGGUGUAGGUAUGCUGUAGGUAUCUGGGUGUGGGUAUGCUGUAGCUCUUGCGGUCGCACUAGUGUGGAAUUCUCGGGUGUCAAGG

Target: TDP-43 (Homo sapiens, UniProt Q13148 1-414)
Sequence (Q13148 whole entry): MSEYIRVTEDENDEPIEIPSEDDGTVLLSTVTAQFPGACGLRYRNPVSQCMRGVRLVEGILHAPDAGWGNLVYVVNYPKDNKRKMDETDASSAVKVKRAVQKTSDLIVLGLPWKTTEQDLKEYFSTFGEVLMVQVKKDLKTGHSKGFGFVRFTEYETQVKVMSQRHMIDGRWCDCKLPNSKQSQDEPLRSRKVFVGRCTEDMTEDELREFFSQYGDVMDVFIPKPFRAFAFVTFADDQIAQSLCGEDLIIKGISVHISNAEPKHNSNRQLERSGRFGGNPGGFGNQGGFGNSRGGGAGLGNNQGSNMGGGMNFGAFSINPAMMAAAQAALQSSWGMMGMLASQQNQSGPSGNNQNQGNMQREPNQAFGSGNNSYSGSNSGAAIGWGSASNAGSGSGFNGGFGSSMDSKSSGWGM
Assay: RNA Bind-n-Seq with designed 260-mer pool; 25 mM Tris-HCl, 150 mM KCl, 3 mM MgCl2, BSA (printed 500 mg/mL), 20 units/mL SUPERase IN; pH not stated; 500 nM RNA pool, 1 h, 4 C; TDP-43 5, 50, 500 nM; high values mean tight binding
Details: protein: recombinant; tags: SBP (GST cleaved off with PreScission; pGEX-GST-SBP)
Method in brief: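 Recombinant SBP-tagged TDP-43 at 5, 50 or 500 nM was captured on streptavidin beads, then incubated 1 h at 4 °C with 500 nM of an in vitro-transcribed 260-nt 3′ UTR oligo pool in 25 mM Tris-HCl, 150 mM KCl, 3 mM MgCl2, BSA and SUPERase IN. Bound RNA was washed, eluted with biotin, reverse transcribed, PCR-amplified and sequenced. Binding is R, each oligo's mapped-read-normalized abundance in the bound sample divided by its abundance in input. Duplicates used two independent protein batches.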

Binder	binding signal
B1	0.0897 R (bound/input frequency ratio)
B2	2.73 R (bound/input frequency ratio)
B3	0.898 R (bound/input frequency ratio)
B4	0.0172 R (bound/input frequency ratio)
B5	0.346 R (bound/input frequency ratio)
B6	0.346 R (bound/input frequency ratio)
B7	0.929 R (bound/input frequency ratio)
B8	0.432 R (bound/input frequency ratio)
B9	5.4 R (bound/input frequency ratio)
B10	6.07 R (bound/input frequency ratio)
B11	5.03 R (bound/input frequency ratio)
B12	5.37 R (bound/input frequency ratio)
B13	5.47 R (bound/input frequency ratio)
B14	6.62 R (bound/input frequency ratio)
B15	8.61 R (bound/input frequency ratio)
B16	6.93 R (bound/input frequency ratio)
B17	5.87 R (bound/input frequency ratio)
